Screening results deposited in PubChem by several laboratories.
The full list was thinned out, with hits kept by preference.
D1 mod – D1 dopamine receptor (human) allosteric modulation. 5.9% of 58,000 active. B-score at 10 µM. HEK293 D1, CRE-luciferase, dopamine EC30 potentiation; actives deviate in either direction. P21728;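 active = luminescence count or its row- and column-corrected plate score outside the 99.7% band of the plate's sample wells, on either side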
CD11b adhes enh – increases human CD11b/CD18 adhesion to fibrinogen; 0.07% of 93,000 active; activation, % at 10 µM; P05107+P11215; K562 CD11b/CD18 adhesion to fibrinogen, ATPlite luminescence;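 active = 10 µM primary screen giving 50% or more activity, confirmed by 40% or more on retest at that dose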
Pyk2 oligo antag – blocks oligomerization of human Pyk2 in cells | AID 1347419 | z-score (the deposit names both 25 µM and 10 µM) | Q293 cells, Pyk2 FERM NanoBiT luminescence; active compounds read low | 0.83% of 99,000 active;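 active = Z-score of -3 or lower, scaled per plate to the spread of control and sample wells; inactive = z-score above -3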;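 also: negative z-score means lost luminescence so less FERM oligomerization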
FAK blocker – blocks human focal adhesion kinase activity; Q05397; biochemical FAK kinase activity assay; inhibition, %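 (tested at 7 µM)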; 0.84% of 97,000 active; AID 727; in the data active = inhibition above about 19%;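 also: 0% = DMSO and 100% = reference compound high control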
hDAT+cocaine – changed human dopamine transporter uptake under cocaine IC80; Q01959; LLC-PK1 hDAT cells, [14C]-dopamine uptake with cocaine IC80; actives deviate in either direction; B-score at 10 µM; 1.3% of 110,000 active; AID 449768;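 active = Z score or B-score, a plate-position-corrected score, falls beyond the plate's 99.7% confidence bounds, in either direction; inactive = both scores lie inside the 99.7% bounds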;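 also: scored against the spread of the other compound wells on the same plate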
CD11b adhes inh – CD11b/CD18-fibrinogen binding inhibition; K562 CD11b/CD18 adhesion to fibrinogen, ATPlite luminescence; Mn2+ added to activate the integrin; inhibition, % at 10 µM; AID 1497; 0.54% of 93,000 active;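 active = primary inhibition of 50% or more at 10 µM, then 40% or more on retest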
An asterisk follows results filed as active; / = not tested or not shown.

SMILES	D1 mod	CD11b adhes enh	Pyk2 oligo antag	FAK blocker	hDAT+cocaine	CD11b adhes inh
Cc1ccc(S(=O)(=O)NC(=O)c2ccc(-c3ccc(-c4ccccc4)cc3)o2)c(C)c1	/	/	/	/	-2.2*	/
CCCc1cc(=O)[nH]c(SCC(=O)N(CC(C)C)C2CCS(=O)(=O)C2)n1 (configuration not stated)	-0.2	-2	0.63	-2	3.1*	-8
CCn1c(SCc2nc3cc(OC)c(OC)cc3c(=O)[nH]2)nnc1-c1ccncc1	-1.6	2	0.93	-1	-0.89	-6
CCOC(=O)CSc1nc2c(c(=O)[nH]c(=O)n2C)n1C/C=C(/C)Cl	3	3	0.56	-3	-0.63	-13
COC(C[C@@H](O)CC(=O)COCc1ccccc1)OC	/	/	/	/	0.28	/
Cc1cc(C)nc(SC2=CS(=O)(=O)c3ccccc32)n1	1.8	-1	-0.89	-1	-7.7*	-10
O=C(O)CCc1cc(I)c(Oc2ccc(O)c(I)c2)c(I)c1	0.27	/	/	/	/	/
CCOCC(=O)Nc1nc(-c2ccccc2)c(CC)s1	/	1	0.11	-1	1.3	-8
CCN(CC(=O)NCc1cccs1)S(=O)(=O)c1cccc(C(C)=O)c1	0.014	-3	-0.21	7	-7.5*	-2
COC(=O)CN(C#N)c1nc(NC(C)C)nc(OC)n1	/	/	0.15	-1	-0.94	/
Cc1c(C(=O)Nc2ccncc2)sc2nc(-c3ccc(F)cc3)cn12	-5.2*	14	/	/	-1.3	32
c1ccc(OCc2nn3c(-c4ccccn4)nnc3s2)cc1	/	-2	0.97	4	-9.4*	8
CCn1c(SCc2c(F)cccc2Cl)nnc1-c1ccco1	/	1	0.72	0	-0.51	-11
O=C(O)c1cc2c(s1)-c1ccccc1OC2	/	-1	1.1	/	0.31	-17
O=C(CN1CCCN(S(=O)(=O)c2ccc(F)cc2)CC1)Nc1ccccc1Br	0.085	/	0.21	2	3.2*	/
CCOC(=O)N1CCN(C(=O)/C(=C/c2ccc(Br)cc2)NC(=O)c2ccc(OC)cc2)CC1	/	/	-0.48	/	/	/
COC(=O)c1nn(-c2ccccc2)ccc1=O	/	1	0.15	2	-1.6	-41
CCCOc1ccc(/C=N/O)cc1	/	/	0.76	2	-0.027	/
CCCOc1ccc(C(=O)N2CCN(c3ccc(N)cc3Cl)CC2)cc1	0.67	1	-3.9*	3	0.94	-4
CCN(CC)S(=O)(=O)c1ccc(C(=O)OCCN2C(=O)CCC2=O)cc1	-4.9*	1	/	-5	/	-21
COc1ccc2cc(CN(Cc3cccnc3)Cc3nnnn3Cc3ccccc3)c(=O)[nH]c2c1	0.7	-4	/	3	2.2*	5
Oc1ccc(N2CCN(C(c3ccccn3)c3nnnn3C3CCCC3)CC2)cc1 (configuration not stated)	/	/	-0.39	-1	-0.039	/
COc1ccc(OCc2nnc3n2N=C(c2ccc(C)cc2)CS3)cc1	1.5	0	/	-4	0.27	0
C=C1CCN([C@@H](CC(C)C)C(=O)N2CCCC2)S(=O)(=O)c2ccccc21	/	/	/	/	0.12	/
COc1ccc(-n2ncc3c(N4CCC(C)CC4)ncnc32)cc1	-5.8*	/	/	/	/	/
SMILES	D1 mod	CD11b adhes enh	Pyk2 oligo antag	FAK blocker	hDAT+cocaine	CD11b adhes inh
Nc1ccc(S(=O)(=O)N2CCCc3ccccc32)cc1	-0.36	-2	/	-6	2.3*	2
O=C1NCC2=C1C(c1ccc(Br)cc1)Nc1ccccc1N2 (configuration not stated)	-0.76	/	0.3	-3	-0.044	/
CCN(CC)C(=O)C1CCN(S(=O)(=O)c2ccc3oc4ccccc4c3c2)CC1	-1.7	/	-2	0	2.3*	/
CCN(CC)C(=O)c1[nH]cnc1C(=O)Nc1ccc(OC)cc1	/	/	/	/	3.1*	/
COc1ccc(C(=O)COC(=O)CNS(=O)(=O)c2ccc(C)cc2)cc1	/	0	/	/	/	3
Cc1c(C(=O)/C=C/c2cccs2)oc2ccc(F)cc12	/	-4	0.12	-3	0.096	25
Cc1cccc(-n2nc3c(c2NC(=O)c2ccc(Br)o2)CSC3)c1	0.85	22	0.69	-1	0.63	-10
CCCn1nnnc1NC(=O)COc1ccc(Cl)c(C)c1	/	-2	/	/	/	-10
COc1ccc(C[C@H]2CN3C(=NC[C@@H]3Cc3ccc(O)cc3)N2CCNC(=O)c2ccc(C)c(Br)c2)cc1	/	/	/	/	-2.5*	/
